Screens: PubChem BioAssay, National Center for Advancing Translational Sciences (NCATS)
Rows were chosen to be rich in hits. Some 19% of all compounds tested hit in one or more screens of this group.
DT40 TDP1 no CPT = qHTS for Inhibitors of human tyrosyl-DNA phosphodiesterase 1 (TDP1): qHTS in cells in absence of CPT | DT40 Tdp1-/- hTDP1 cells, no CPT, ATP luminescence, 48 h | Potency, µM (series often up to 46.2 µM), without a hit: at the top dose activity change, negative = growth inhibition, most hits filed as inhibitors | 15% of 420,000 active | AID 686978, 2013; also: potency is read from the fitted curve at half-maximal effect; % is scaled to controls: 0 for no effect and ±100 for the full control effect; nearly all actives have a fitted effect of over 55% in size
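Growth of hTDP1-complemented DT40 Tdp1-knockout cells is measured by ATP luminescence after at least 48 hr compound exposure at 37 °C, with DMSO substituting for the 20 nM CPT used in the parallel screen.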
DT40 TDP1 CPT = DT40-hTDP1 cell growth loss with CPT; chicken DT40 Tdp1-/-;hTDP1 cells + 20 nM CPT, ATP luminescence, 48 h; Potency, µM (series often up to 46.2 µM), for inactives: top-dose activity change, negative = growth inhibition, hits mostly inhibitors; 12% of 420,000 active; AID 686979; also: potency is read from the fitted curve at half-maximal effect; % is scaled to controls: 0 for no effect and ±100 for the full control effect; nearly all actives have a fitted effect of over 55% in size
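Chicken DT40 Tdp1-/- cells stably complemented with human TDP1 were seeded at 400 cells/well in medium containing 20 nM camptothecin, exposed to pin-transferred compounds, and grown at 37 °C for at least 48 hr. Viability was read as ATP luminescence.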
IL1B secr inh = inflammasome signaling inhibition, IL-1 beta readout. THP-1 LPS/ATP IL-1B secretion, AlphaLISA, 16 h; hits give low values. activity change, % at 57.5 µM. 4.7% of 360,000 active; in the data active = activity change below about -50%; inconclusive = mostly about -30% to -49%; also: % is scaled to controls: 0 for no effect and ±100 for the full control effect
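THP-1 cells pretreated 1 hr with compounds (up to 57.5 uM final), then stimulated with LPS (250 ng/mL final) plus ATP (1.25 mM final); secreted IL-1B measured by AlphaLISA after 16 hr, decreased signal indicating inhibition.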
TDP1 block = blocks human tyrosyl-DNA phosphodiesterase 1; Potency, µM (doses to about 130 µM), without a hit: at the top dose activity change, negative = inhibition, hits mostly inhibitors; recombinant TDP1, AlphaScreen DNA substrate cleavage; Q9NUW8; 0.28% of 350,000 active; also: potency is read from the fitted curve at half-maximal effect; % is scaled to controls: 0 for no effect and ±100 for the full control effect; nearly all actives have a fitted effect of over 40% in size
Target sequence (Q9NUW8 whole entry, looked up): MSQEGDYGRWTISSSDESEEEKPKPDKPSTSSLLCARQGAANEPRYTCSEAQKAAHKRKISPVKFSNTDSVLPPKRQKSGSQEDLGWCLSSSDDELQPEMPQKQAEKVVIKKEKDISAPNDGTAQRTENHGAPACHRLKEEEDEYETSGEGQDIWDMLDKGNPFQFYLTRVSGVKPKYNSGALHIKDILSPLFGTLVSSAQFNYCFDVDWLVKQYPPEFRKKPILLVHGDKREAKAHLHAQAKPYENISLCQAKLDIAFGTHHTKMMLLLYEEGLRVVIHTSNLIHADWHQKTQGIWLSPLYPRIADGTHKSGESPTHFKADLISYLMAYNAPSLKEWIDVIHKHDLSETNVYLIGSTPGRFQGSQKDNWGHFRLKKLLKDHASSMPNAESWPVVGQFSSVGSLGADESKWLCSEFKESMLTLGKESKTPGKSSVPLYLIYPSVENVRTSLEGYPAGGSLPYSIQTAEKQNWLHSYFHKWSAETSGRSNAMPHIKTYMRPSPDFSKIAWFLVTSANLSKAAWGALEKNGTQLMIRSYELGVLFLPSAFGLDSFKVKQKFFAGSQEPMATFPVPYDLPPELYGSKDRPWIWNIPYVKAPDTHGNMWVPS
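Signal: AlphaScreen proximity between streptavidin donor and anti-FITC acceptor beads on intact substrate. Reaction: Tdp1 1 nM, substrate 15 nM final, 5 min RT after 15 min compound preincubation.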
HepG2 tox = HepG2 cytotoxicity, counter-screen for TGF-b inhibitors. 0.76% of 410,000 active. AID 588856. Potency, µM (top dose mostly 46.1 µM), without a hit: top-dose activity change, negative = cytotoxicity, hits mostly cytotoxic. HepG2 CAGA-GFP viability, ATP luminescence, 18 h; also: potency is read from the fitted curve at half-maximal effect
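HepG2 CAGA-GFP cells (1000/well, DMEM with 1% FBS) received compound, then TGF-beta at 500 pg/mL final, and were incubated 18 hours at 37 degrees C. Viability was read by CellTiter-Glo luminescence. Media-only wells were set as complete cell-killing and DMSO as no toxicity.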
TGFb SMAD3 inh = blocks TGF-b signaling | HepG2 CAGA-GFP TGF-b/SMAD3 reporter, GFP fluorescence, 18 h; TGF-beta stimulated, 500 pg/mL final | Potency, µM (series often up to 46.1 µM), inactives show top-dose activity, negative = inhibition, most hits filed as inhibitors | 1.2% of 410,000 active | AID 588855; also: potency is read from the fitted curve at half-maximal effect; % is scaled to controls: 0 for no effect and ±100 for the full control effect; nearly all actives have a fitted effect of over 65% in size
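Per well, imaged GFP fluorescence of HEPG2 CAGA-GFP cells gives the signal; cells get compound, then TGF-beta (500 pg/mL final), 18 h at 37 degrees C; %Activity versus -TGF-beta and +DMSO controls.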
* = called active by the depositor; ? = inconclusive; . = not tested or not shown; ! = not active in a repeat; [ ] = another dose, or the depositor's remark. Unless noted, calls follow the shape of the dose curve; as a rule, active = well fitted curve in the direction sought with a large enough effect; inconclusive = small, poorly fitted or top-dose-only effect, or another doubt; inactive = no such curve, though single readings can be large; an effect the other way counts as inactive or inconclusive.

SMILES	DT40 TDP1 no CPT	DT40 TDP1 CPT	IL1B secr inh	TDP1 block	HepG2 tox	TGFb SMAD3 inh
CCN(CCCNC(=O)Cn1ncc2c([nH]c3ccc(C)cc32)c1=O)c1ccccc1	4.0%	-0.6%	10.7	-0.3%	0.0%	5.1%
COc1cc2ccc(-c3ccc4ccccc4n3)cc2cc1OC	6.51µM*	?	-3.6	.	-17.1%	7.4%
Cc1cccc(OCc2nc(CC(=O)Nc3ccc(C)c(C)c3)cs2)c1	18.4µM*	?	.	-0.5%	-0.3%	11.4%
Cc1ccc(S(=O)(=O)C(CNC(=O)c2c(F)cccc2F)c2ccco2)cc1 (configuration not stated)	23.1µM*	?	.	3.8%	-15.7%	0.0%
Cc1noc(C)c1C(=O)N1CCC2(CCCN(Cc3nccs3)C2)CC1	-24.4%	-22.9%	.	.	.	.
CSc1nsc(SCC(=O)Nc2ccc(F)cc2F)n1	-27.2%	3.5%	8.1	.	12.7%	-1.2%
COc1ccc(NC(=O)Nc2ccc3c(c2)C(=O)N([C@@H](C)CO)C[C@@H](C)[C@@H](CN(C)CC2CCCCC2)O3)cc1	23.1µM*	?	-1.7	3.6%	-18.4%	?
C=C(CO)C1Cc2c(ccc3c(=O)c4c(oc23)COc2cc(OC)c(OC)cc2-4)O1 (configuration not stated)	?	?	.	5.7%[56.1 µM]	.	.
O=C(CSc1n[nH]c(=O)[nH]c1=O)Nc1ccc(SC(F)F)cc1	8.7%	10.5%	20.6	1.5%	-5.3%	-7.1%
CC(=O)Nc1nc(-c2ccc3c(c2)CCN3S(C)(=O)=O)cs1	?	-20.3%	-27.3	7.1%	6.9%	18.1%
Cc1ccc(C(=O)c2cc([N+](=O)[O-])ccc2N2CCOCC2)c(C)c1	0.92µM*	0.82µM*	20.8	7.7%	29.6%	?
Cc1cccc(-n2ncc3c(N4CCN(c5ccccc5)CC4)ncnc32)c1	?	20.6µM*	.	4.7%	-8.3%	-14.7%
Cc1c(-c2cccc(Cl)c2)nc2ccccc2c1C(=O)OC/C(O)=C(\C#N)c1nc2ccccc2[nH]1	20.6µM*	14.6µM*	7.2	11.0%	-13.8%	26.4%
COc1cc(OC)c(/C=C/c2ccccn2)c(OC)c1	2.82µM*	3.16µM*	.	.	-11.8%	-10.5%
CCOc1cccc(/C=N/NC(=S)Nc2cc(S(=O)(=O)N3CCOCC3)ccc2N2CCOCC2)c1O	5.8µM*	5.8µM*	-15.0	8.0%	0.4%	?
CC(C)C(=O)NNC(=O)c1ccccn1	?	?	0.0	-7.9%	-24.4%	0.0%
Clc1cccc(-n2ncc3c(NC4CCCCCC4)ncnc32)c1	?	20.6µM*	.	5.2%	-18.3%	?
Cc1cccc(NC(=O)c2cc(-c3ccco3)nc3ccccc23)n1	18.4µM*	20.6µM*	5.2	-3.8%	12.6%	13.8%
O=c1[nH]cc(S(=O)(=O)Nc2ccc3c(c2)OCO3)c(=O)[nH]1	-16.2%	-1.4%	-11.2	2.3%	15.0%	4.1%
CC(OC(=O)c1snc(C(=O)NC2CCCCC2)c1N)C(=O)NC(C)(C)C (configuration not stated)	12.6µM*	14.1µM*	0.0	2.5%	-34.4%	-18.3%
CCOC(=O)C1=CCN(S(=O)(=O)c2ccc(C)cc2)C1c1cccc(C)c1 (configuration not stated)	18.4µM*	?	31.1	.	-3.6%	-17.6%
CC(=O)c1c(C)oc2ccc(N(C(=O)c3ccncc3)S(=O)(=O)c3ccc(F)cc3C)cc12	7.31µM*	10.3µM*	.	5.3%	-24.3%	?
Cc1cccn2c(=O)c(/C=C(\C#N)c3nc4ccccc4s3)c(Oc3ccc(Br)cc3)nc12	6.51µM*	7.31µM*	.	-5.3%	2.3%	2.1%
CC1=CCC2C(=O)N(C(C)c3ccccc3)C(=O)C2C1 (configuration not stated)	-2.1%	-1.5%	-7.4	2.0%	6.6%	?
Cc1noc(/C=C/N(C)C)c1S(=O)(=O)N1CCCC(C(=O)NC2CCCCC2C)C1 (configuration not stated)	20.6µM*	?	-13.1	7.8%	-23.6%	1.1%
SMILES	DT40 TDP1 no CPT	DT40 TDP1 CPT	IL1B secr inh	TDP1 block	HepG2 tox	TGFb SMAD3 inh
COc1ccc(OC)c(-n2c(=S)[nH]c3cc(C(=O)N(C)Cc4ccccc4)ccc3c2=O)c1	-4.7%	1.4%	7.8	5.8%	-13.1%	-18.6%
CCNc1nc(NCC)nc(SCCOc2ccc(C)cc2)n1	18.4µM*	20.6µM*	-7.6	-2.6%	-19.9%	?
COC(=O)c1ccc(NC(=S)NCc2ccco2)cc1	-22.4%	-3.8%	0.4	1.8%	-27.8%	3.9%
Cc1nc2c(-c3ccccc3)c(C)nn2c(C)c1CCC(=O)N1CCN(c2ccccc2)CC1	?	-2.6%	.	6.9%	-0.7%	-1.2%
Cc1ccc2c(CC(=O)Nc3ccc(S(=O)(=O)N4CCCCC4C)cc3)coc2c1 (configuration not stated)	?	?	.	7.4%	-20.5%	?
CCC(NC(C)C)C(O)c1ccc(O)c(O)c1 (configuration not stated)	?	?	-17.6	-6.0%	-3.2%	13.5%
CCOc1cccc(C2c3[nH]c4ccccc4c3CCN2C(=O)CSc2ccccc2)c1 (configuration not stated)	?	?	.	8.1%	-17.2%	-27.7%
COc1ccc(C(=O)c2ccc(OC)c(OC)c2)cc1OC	?	?	-0.4	-2.9%	4.5%	?
CC(C)CNC(=O)c1ccc(-c2ccc(F)c(F)c2)c2ccoc12	18.4µM*	?	-66.4*	.	-23.9%	-8.2%
